From PubChem BioAssay (NCI) come the findings set out here.

SMILES strings stand for the structures. The panel holds about 83,000 compounds, 20% with a hit somewhere; the sample as a whole holds those more often.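 The endpoint reported here, percent growth, reads 100 for growth as untreated, 0 for no net growth and -100 for all cells dead.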 Unmarked numbers belong to inactive results. Calls of active or inactive are those of the source. The calls were made as follows: active = growth percent below 10; inactive = the rest.

Common to all, as to experiment: NCI-60 one-dose screen, 48 h (100 = growth as untreated, 0 = no growth, -100 = all killed)
What all share (conditions): 10 µM

Test [1] concerns T-47D breast.
Test [2] relates to BT-549 breast.
Test [3] deals with MDA-MB-435 melanoma.
The test system of test [4] is SW-620 colon.
The subject of test [5] is MCF7 breast.
Test [6] relates to HCT-116 colon.
The test system of test [7] is HCC-2998 colon.
Test [8] has as its system KM12 colon.

`Cc1c2cnccc2c(C)c2c1oc1ccccc12`: the growth in test [1] was 77.5%; in test [2], 80.9%; in test [3] it was 91.6%; in test [4] it was 64.1%; in test [5], 43.7%; in test [6] it was 45%. The growth in test [7] was 84.9%; in test [8], 81.7%.

For the compound `COC(=O)c1c[nH]c2cc(OC(C)C)c(OC(C)C)cc2c1=O`, the growth is 103% in test [1]; 112% in test [2]; 106% in test [3]; 105% in test [4]; 84.8% in test [5]; 102% in test [6]. Further, the growth is 104% in test [7] and 106% in test [8].

As for `CCOC(=O)c1cc(C(=O)c2cc(OC)c(OC)c(OC)c2)n2nc(C)ccc12`, the growth in test [1] was 93.6%; in test [2], 47.5%; in test [3], 3.24% (active); in test [4], 26.7%; in test [5] it was 21.6%; in test [6], 14.7%. Moreover, the results for the growth in test [7] and in test [8] were 25.9% and 28%, respectively.

On to `Nc1ccc(-c2cccs2)cc1NC(=O)c1ccc(CCCC(=O)Nc2ccc(C3CC3N)cc2)cc1` (stereo not given), for which the growth in test [1] is 65.1%; in test [2], 96.5%; in test [3], 20.6%; in test [4], 23.7%; in test [5] it was 18.8%; in test [6], 3.29% (active). The growth was 99.7% in test [7] and 69.3% in test [8].

Regarding `COc1ccc2nc3cc(Cl)ccc3c(Nc3cc(CN4CCCC4)c(O)c(CN4CCCC4)c3)c2n1`, the growth was 13.1% in test [1]; -37% (active) in test [2]; -94% (active) in test [3]; 7.17% (active) in test [4]; -11.9% (active) in test [5]; 6.62% (active) in test [6]. For the same compound, the figures for the growth in test [7] and in test [8] were -31.8% (active) and 11.8%, respectively.

On to `CCOC(=O)c1sc2ncnc(Nc3ccc4c(cnn4C(=O)Nc4ccc(C)c(Cl)c4)c3)c2c1C`, for which the growth in test [1] was 101%; in test [2], 102%; in test [3], 100%; in test [4], 102%; in test [5], 87.8%; in test [6], 88.9%. For the same compound, the values for the growth in test [7] and in test [8] were 94.1% and 95.4%, respectively.

Regarding `COc1ccc2cc(-c3nc4ccccc4s3)c(Cl)nc2c1OC`, the growth is 91.2% in test [1]; 114% in test [2]; 110% in test [3]; 93.8% in test [4]; 92.9% in test [5]; 108% in test [6]. Further, the growth in test [7] was 105%; in test [8], 101%.

For the compound `CCOC(=O)c1cc(C(=O)c2ccc(OC)c(OC)c2)n2c1ccc1ccc3cccnc3c12`, the growth in test [1] is 47.5%; in test [2], 33%; in test [3], -25.6% (active); in test [4] it was 12.8%; in test [5] it was 21.8%; in test [6] it was 27.2%. Also, the growth was 65.7% in test [7] and 28.8% in test [8].

As to `Cc1nc2n(c(=O)c1CCN1CCC(c3noc4cc(F)ccc34)CC1)CCC[C@@H]2O`, the growth in test [1] is 84.1%; in test [2], 99.4%; in test [3], 98.8%; in test [4], 101%; in test [5], 84.7%; in test [6], 99.5%. In addition, the growth in test [7] is 109%; in test [8], 99.9%.

As to `O=C1CCn2c1c(O)c1ccccc1c2=O`, the growth in test [1] was 94.5%; in test [2], 113%; in test [3] it was 99.5%; in test [4], 101%; in test [5] it was 94.8%; in test [6], 107%. In addition, the growth in test [7] and in test [8] was 109% throughout.

Regarding `Oc1ccc(/C=N/N=C2c3ccccc3-c3ccccc32)c(O)c1`, the growth is 42.8% in test [1]; 78.4% in test [2]; 21.5% in test [3]; 75.4% in test [4]; 43.3% in test [5]; 66.1% in test [6]. Moreover, the values for the growth in test [7] and in test [8] were 80.9% and 52.2%, respectively.

Consider `CC(C)C1=C(O)C2=C(C(=O)C1=O)[C@@]1(C)CCCC(C)(C)[C@@H]1CC2`, for which the growth in test [1] is 67.7%; in test [2], 106%; in test [3] it was 75.4%; in test [4], 55.4%; in test [5], 66.4%; in test [6], 58%. In addition, the growth is 53.8% in test [7] and 52% in test [8].

On to `O=C(CSc1nccc(Nc2cccc3ccccc23)n1)c1ccc(Cl)cc1`, for which the growth is 76.1% in test [1]; 102% in test [2]; 101% in test [3]; 92.7% in test [4]; 99.5% in test [5]; 67.5% in test [6]. Further, the results for the growth in test [7] and in test [8] were 101% and 94.7%, respectively.

Take `CCc1c2c(nc3ccc(OC(=O)N4CCC(N5CCCCC5)CC4)cc13)-c1cc3c(c(=O)n1C2)COC(=O)[C@]3(O)CC`: the growth is 25.1% in test [1]; 22.1% in test [2]; 34.2% in test [3]; 41.4% in test [4]; 3.64% (active) in test [5]; 22% in test [6]. For the same compound, the figures for the growth in test [7] and in test [8] were 28.2% and 53.1%, respectively.

Take `O=C(Cn1cc(CO)nn1)Nc1nc2ccccc2s1`: the growth in test [1] was 110%; in test [2], 106%; in test [3], 99.7%; in test [4], 106%; in test [5], 97.9%; in test [6] it was 97.2%. The growth in test [7] is 109%; in test [8], 107%.
